Inconclusive results are not listed. A call without a number means that no potency is given here. Activity calls are given as the source filed them. Calls come from the whole dose curve; as a rule, active = well fitted cell-killing curve with a large enough effect; inconclusive = small, poorly fitted or top-dose-only effect, or effect the other way; inactive = flat fitted curve, though single readings scatter.
test system: Tov112D; assay: Primary qHTS to identify gynecologic anti-cancer compounds using libraries of approved drugs and bioactive compounds (AID 1345084); conditions: Gynecologic cancer cell panel viability, ATPlite luminescence, 48 h; series mostly up to 57.5 µM; note: nearly all actives have a fitted effect of over 55% in size
How it was run: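 ATP-based viability (ATPlite), 1,000 cells/well, 16 h pre-incubation, 48 h compound at 37 C, 5% CO2, 15 min RT before read.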
Potency is the fitted concentration of half-maximal effect.

Compound	Potency	activity change, negative = cytotoxicity
CNC(=O)c1ccc(C)c(-n2c(C)cc(OCc3ccc(F)cc3F)c(Br)c2=O)c1	inactive	
Cc1n[nH]c(C)c1Cc1sc2c(c1C(=O)N1C[C@H](O)CO1)c(=O)n(C)c(=O)n2CC(C)C	inactive	
Cn1cc(-c2ccc3nnc(C(F)(F)c4ccc5ncccc5c4)n3n2)cn1	inactive	
CCCS(=O)(=O)Nc1ccc(F)c(C(=O)c2c[nH]c3ncc(Cl)cc23)c1F	inactive	
Cc1csc(NC(=O)c2sc3nc4c(c(C(F)(F)F)c3c2N)CCC4)n1	11.2 µM (active)	
C#Cc1cccc(Nc2ncnc3cc(OCCOC)c(OCCOC)cc23)c1	inactive	
CC(C)OC(=O)C1=CN(C(=O)c2ccc(F)c(F)c2)CC(C)(C)c2c1[nH]c1ccccc21	inactive	
N#CC[C@H](C1CCCC1)n1cc(-c2ncnc3[nH]ccc23)cn1	inactive	
CC[C@H](Nc1ncnc2nc[nH]c12)c1nc2cccc(F)c2c(=O)n1-c1ccccc1		-0.869% [at 11.6 µM] (inactive)
CCOc1ccn(-c2ccc(F)cc2)c(=O)c1C(=O)Nc1ccc(Oc2ccnc(N)c2Cl)c(F)c1	inactive	
CC(C)(N)C(=O)N[C@H](COCc1ccccc1)C(=O)N1CCC2(CC1)CN(S(C)(=O)=O)c1ccccc12	inactive	
Cn1cnc2c(F)c(Nc3ccc(Br)cc3Cl)c(C(=O)NOCCO)cc21	inactive	
CNCc1ccc(-c2[nH]c3cc(F)cc4c3c2CCNC4=O)cc1	inactive	
CC1(C)Cc2c(-c3ccccc3)c(-c3ccc(Cl)cc3)c(CC(=O)O)n2C1	inactive	
CC1(C)CNc2cc(NC(=O)c3cccnc3NCc3ccncc3)ccc21	inactive	
CN(C)c1ccc(C2Nc3ccc4ccccc4c3C3=C2C(=O)CC(C)(C)C3)cc1Br (stereo not given)	inactive	
CCc1cncnc1N1CCN(Cc2nc3ccc(C(F)(F)F)cc3[nH]2)CC1	inactive	
COc1ccccc1[C@H](c1cccc2ccccc12)[C@@](C)(C#N)C(=O)N1CCC(c2cccc(C(F)(F)F)c2)CC1	inactive	

Compound	Potency	activity change, negative = cytotoxicity
COc1cc2c(cc1OC)CN(CCc1ccc(NC(=O)c3cccc4c(=O)c5cccc(OC)c5[nH]c34)cc1)CC2	inactive	
CN(C)C(=O)c1ccc(S(=O)(=O)c2ccc(NC(=O)[C@@](C)(O)C(F)(F)F)c(Cl)c2)cc1	inactive	
CCC(C)n1ncn(-c2ccc(N3CCN(c4ccc(OC[C@H]5CO[C@](Cn6cncn6)(c6ccc(Cl)cc6Cl)O5)cc4)CC3)cc2)c1=O (stereo not given in full)	inactive	
Cc1ccnc(NS(=O)(=O)c2ccc(NC(=O)Nc3ccc(S(=O)(=O)Nc4nccc(C)n4)cc3)cc2)n1	inactive	
CN(C(=O)c1ccc(F)cc1C(F)(F)F)C1CCN(c2nnc(-c3ccnn3C)c3ccccc23)CC1	inactive	
O=C(Nc1ccc(F)c(C(F)(F)F)c1)Nc1nnc(-c2ccncc2)s1	inactive	
CCOc1cc(C(=O)Nc2ccc(Cl)c(-c3nc4ccccc4[nH]3)c2)cc(OCC)c1OCC	inactive	
COc1nc(-c2ccc3c(c2)OCO3)n(-c2ccc(NC(=O)CSc3ccccc3)cc2)n1	inactive	
CN(C)c1ccc(Nc2nc(N)n(C(=O)c3c(F)cccc3F)n2)cc1	inactive	
C[C@H](NC(=O)Cc1cc(F)cc(F)c1)C(=O)N[C@@H]1C(=O)N(C)c2ccccc2-c2ccccc21	inactive	
C[C@@H]1CN(Cc2ccc(F)cc2)[C@@H](C)CN1C(=O)c1cc2c(C(=O)C(=O)N(C)C)cn(C)c2cc1Cl	inactive	
OCCn1cc(-c2cnc3nnn(Cc4ccc5ncccc5c4)c3n2)cn1	inactive	
C[C@]12CCC(=O)C=C1CC[C@@H]1[C@@H]2[C@@H](O)C[C@@]2(C)[C@H]1CC[C@]2(O)C(=O)CO	inactive	
COc1cc2nccc(Oc3ccc(NC(=O)NC4CC4)c(Cl)c3)c2cc1C(N)=O	inactive	
CCCS(=O)(=O)Nc1ccc(F)c(C(=O)c2c[nH]c3ncc(-c4ccc(Cl)cc4)cc23)c1F	inactive	
COc1cc(Oc2ccnc3cc(OC)c(OC)cc23)ccc1NC(=O)NC(C)c1nccs1 (stereo not given)	inactive	
COc1ccc(CCN2CCN(CCCc3ccccc3)CC2)cc1OC	inactive	
